Changes are numbered by the printed parent chain. The full ranking holds about 24,000 sequences; the median of “enrichment r” is about 0.99, and the highest 2% start at about 3.7. What follows is part of a selection rich in the highest values, with near analogues and random picks from the rest.

The values below come from article PMC12136788.

B1: chr6:29491266:29491267:-_ENSMUSG00000012535_ENSMUST00000012679|mus_mus|FALSE|FALSE (ssRNA)
RNA: GGGAGUUCUACAGUCCGACGAUCGGGUUGGGCUCUACAUUAAAAGCAACUUUGACCCUGGCUAGUCCGGACUAUCAUCCCUAACCAUGAUAUAAGCAGACCAGGCUCCUUGUCUGGACAUUUCUAAAGGUGAACAGUUGGGGGCAACAGAGGAUUGAGCAUCA
B2: chr3:182775190:182775191:-_ENSG00000078070_ENST00000265594|hu_mus|FALSE|FALSE (ssRNA)
RNA: GGGAGUUCUACAGUCCGACGAUCCUGCACACUACAGUCUCUUUCAAACAAGUACACUGCGUUGCCAUGGUGAUCACCAAACACCUGGACUUCUACAUGCCUUGGAGUGUCCACGAACUUCUCGAUCAACAUUGCAUCAUCAUUCAACAGAGGAUUGAGCAUCA
B3: 49705422_49710499_381_CDS_ENSG00000102531_ENST00000398316|human|control|control (ssRNA)
RNA: GGGAGUUCUACAGUCCGACGAUCAAAGUUGGACCUUCCAUGUGUAGAGUGAGCAUCUACAUCUCCAUAGACUUGUGAAGACUGAUACUGUGGCAUAUACUGUGUUGUCAUGUCUCCAGCUCCAGUCACGGGUGAGUACAUAUGCAACAGAGGAUUGAGCAUCA
B4: chr1:39494564:39494565:+_ENSG00000168653_ENST00000372967|hu_hu|hu_hu_hu_mus_True|1_1 (ssRNA)
RNA: GGGAGUUCUACAGUCCGACGAUCAUGCAUUCGCCUCAUCGUUUUGUACCGAAGCAAGCACUCUUCGAAGUCAUCGAACUCUAUCUUGCACUCCUUUUUCGCCCGGGUCCCACCGAUCCCGUGUGCACACUCUAUCCAUUCUUUCAACAGAGGAUUGAGCAUCA
B5: 117841126_117842589_621_3pUTR_ENSMUSG00000033326_ENSMUST00000106406|mouse|control|control (ssRNA)
RNA: GGGAGUUCUACAGUCCGACGAUCCUUCUCCACCAGGUCCAGGAUGGUCUUCAGCCGGCCGAUAUUCCACUCAUCAACGUGCUGUUCAUAGAGAGUACCAUUCACGUCUGCUCCAUAGAUGGGAGGAUUGAAUGUGAGGUUUUUCAACAGAGGAUUGAGCAUCA
B6: chr2:166765161:166765162:+_ENSMUSG00000002718_ENSMUST00000002790|mus_hu|motif|central (ssRNA)
RNA: GGGAGUUCUACAGUCCGACGAUCGGAUAAACAUAUUGCUUCAAACAUGUAGUGAUUAAAGUGAGGUUUGCUUGGGUUCUUACGGACAGCUAAUAGCUUCUGUGUAAGCUGAGUGAUGAGAGUAGGGAUGUAGGGGAUUAUGGCCAACAGAGGAUUGAGCAUCA
B7: chr16:45382771:45382772:-_ENSMUSG00000022661_ENSMUST00000163230|mus_mus|mus_mus_mus_hu_True|28_38 (ssRNA)
RNA: GGGAGUUCUACAGUCCGACGAUCCUGGGUCAUGUUAUAAGACAAAUGGACAGGGAGGGCAUGCUUCUCAAAAAAUGUGAGCUAUUGUCUAAGACUAACAAUAUUGCCUAAGUGCUAAAAAUAAGUUAAAUGAAUAAGUUAAGACAACAGAGGAUUGAGCAUCA
B8: chr16:8858281:8858282:+_ENSMUSG00000022507_ENSMUST00000023150|mus_mus|motif|central (ssRNA)
RNA: GGGAGUUCUACAGUCCGACGAUCCUCAUGAGGUGAGGAGGUGCUACAUAUUGAAUGCAAUGGAAAAAAGUAACCAGUGCGGAAGUUUUUAAAAAGUUUAAUGGAGCCAAUAAUUCGGCAUAUAAAUUGUGUUCUGGCAGACAUCAACAGAGGAUUGAGCAUCA
B9: chr16:8858281:8858282:+_ENSMUSG00000022507_ENSMUST00000023150|mus_mus|FALSE|FALSE (ssRNA)
RNA: B8 RNA with G80U, G81A
B10: chr16:45382771:45382772:-_ENSMUSG00000022661_ENSMUST00000163230|mus_mus|mus_mus_mus_hu_True|28_48 (ssRNA)
RNA: B7 RNA with U87A, G105U, C106A
B11: chr16:45382771:45382772:-_ENSMUSG00000022661_ENSMUST00000163230|mus_mus|mus_mus_mus_hu_True|28_108 (ssRNA)
RNA: B7 RNA with G27A, C30G, A31U, G33A, A36G, G105U, C106A
B12: chr5:128440902:128440903:+_ENSG00000066583_ENST00000173527|hu_mus|hu_hu_hu_mus_True|38_48 (ssRNA)
RNA: GGGAGUUCUACAGUCCGACGAUCUUGAACGGUGCUGCCAAGUCCUUUGGGGUAUUGUUCCGUUAUGAUAACUGGAAUCCCUAAGAUCCGGGCCCCUUGCAACAAUCUCUGUCCCACACUAAUGAUGUCCCCAAAGUAUUUGAUCAACAGAGGAUUGAGCAUCA
B13: chr3:133545784:133545785:-_ENSG00000154917_ENST00000285208|hu_mus|motif|central (ssRNA)
RNA: GGGAGUUCUACAGUCCGACGAUCGAGGAUGUGAGUGUGUGUAUGUGUGCGCGCGAAGGGUGUAUACACAAGUCUAUCUCGGUGUAUAAUUAUGUACACACAUAUAAAAACUAAACACGUGACGUUUCGAUUAUGCUCGUACAUCAACAGAGGAUUGAGCAUCA
B14: chr1:39494564:39494565:+_ENSG00000168653_ENST00000372967|hu_hu|motif|central (ssRNA)
RNA: GGGAGUUCUACAGUCCGACGAUCACCUGCACGUCUCAUCGUUUUCUGCCGAAGCAAACACUCUACGAAAUCAUCAUAUUCGGUCUUGCACUCUUUCUCUGCCCGAGUAUAACCGAUUCCAUGUGCACAUUCUAUCCAUUCUUUCAACAGAGGAUUGAGCAUCA
B15: 121693014_121693134_369_3pUTR_ENSMUSG00000060227_ENSMUST00000078752|mouse|control|control (ssRNA)
RNA: GGGAGUUCUACAGUCCGACGAUCUUCUCCAAGCGCCCGCGGGCCACCUCGGUGCGCUGGACCUGGCCCUGCAGCUCGGCCACCUCCUCCUGAAGCAGAACGUGGCGGGAGGAGAUGCUCCAGUAGUUGAAGGCAAGGACGACGCAACAGAGGAUUGAGCAUCA
B16: chr19:47610742:47610743:-_ENSMUSG00000042694_ENSMUST00000049369|mus_hu|FALSE|FALSE (ssRNA)
RNA: GGGAGUUCUACAGUCCGACGAUCUGGCACCUGGCGGGACUCCUUCAUGUCCAGGAUAUCCCUGAUGUAGAGUUUUGCAAAGGCUAGAAACACAGGAUCCAAACCCCACAAGAGGGAAGGGGUCUCCUCUUCACACCGGCUGGACAACAGAGGAUUGAGCAUCA
B17: chr16:94646735:94646736:+_ENSMUSG00000040785_ENSMUST00000117648|mus_mus|motif|central (ssRNA)
RNA: GGGAGUUCUACAGUCCGACGAUCUGUUUUUAACUUUUUCCAGCAGUUCAUAUGAAAUUCUACCUUACAGUAUUGGCAACAGCGGAUUCGUAUAAAACCCUUAAAGUCUGGAUCAGUUAAGUAAAUCUGAAUUUUAGAAUAUCCCAACAGAGGAUUGAGCAUCA
B18: chr6:145182920:145182921:-_ENSMUSG00000030265_ENSMUST00000032399|mus_hu|motif|central (ssRNA)
RNA: GGGAGUUCUACAGUCCGACGAUCCUCCUCUUGACCUGCUGUGUCGAGAAUAUCCAAGAGACAGGUUUCUCCAUCAAUUACGGCUUGCUUCCUGUAGGAAUCCUCUAUUGUUGGAUCAUAUUCGUCCACAAAAUGAUUCUGAAUCAACAGAGGAUUGAGCAUCA
B19: chr7:75932113:75932114:+_ENSG00000106211_ENST00000248553|hu_mus|FALSE|FALSE (ssRNA)
RNA: GGGAGUUCUACAGUCCGACGAUCCUGCGACCACUCAUCGGGCAACCGGGGCACCCCGAAAGCUUGAUCGAAGAGGCGGCUGUGUGCAGGGUACCAGUCCCGGAAUGGUUCCCAGCUCGGGCUCCGCAGCAGCGAGAAGGGCACCAACAGAGGAUUGAGCAUCA
B20: chr16:45382771:45382772:-_ENSMUSG00000022661_ENSMUST00000163230|mus_mus|mus_mus_mus_hu_True|28_78 (ssRNA)
RNA: B7 RNA with G57A, C66U, G105U, C106A
B21: chr16:45382771:45382772:-_ENSMUSG00000022661_ENSMUST00000163230|mus_mus|mus_mus_mus_hu_True|18_28 (ssRNA)
RNA: B7 RNA with G105U, C106A, A117U, U121A, A123U, G124A, U125A, U126G
B22: chr16:45382771:45382772:-_ENSMUSG00000022661_ENSMUST00000163230|mus_mus|mus_mus_mus_hu_True|28_88 (ssRNA)
RNA: B7 RNA with C50U, G105U, C106A
B23: chr16:45382771:45382772:-_ENSMUSG00000022661_ENSMUST00000163230|mus_mus|mus_mus_mus_hu_True|28_68 (ssRNA)
RNA: B7 RNA with C68G, A69U, A73G, G105U, C106A

The assay has as its target T1, UNK ZnF1-3 (human, UniProt Q9C0B0 31-174).
T1 sequence: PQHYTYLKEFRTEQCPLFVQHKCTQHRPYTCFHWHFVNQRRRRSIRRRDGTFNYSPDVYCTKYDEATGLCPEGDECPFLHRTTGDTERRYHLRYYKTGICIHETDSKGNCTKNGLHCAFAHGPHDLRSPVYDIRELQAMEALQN
Put plainly: nsRBNS (natural sequence RNA bind-n-seq); RBNS binding buffer (assumed for nsRBNS): 25 mM Tris pH 7.5, 150 mM KCl, 3 mM MgCl2, 0.01% Triton X-100, 500 ug/ml BSA, 20 U/ml SUPERase-In, 4 C; UNK is unkempt and MSI1 is Musashi-1; names of the RNAs are library labels; protein concentration not given here; high values mean tight binding.
As for B1, the binding signal came to 0.897 enrichment R.
The molecule B2 displayed a binding signal of 0.969 enrichment R.
In turn, B3 displayed a binding signal of 0.997 enrichment R.
The molecule B4 had a binding signal of 0.706 enrichment R.
For B5, the binding signal is 1.09 enrichment R.
The value for B6 was 1.62 enrichment R; that for B7 was 12.5 enrichment R.
Consider B8, for which the binding signal was 3.41 enrichment R.
B9 displayed a binding signal of 5.62 enrichment R.
On to B10, for which the binding signal amounted to 7.16 enrichment R.
The value for B11 was 10.2 enrichment R; that for B12 was 0.772 enrichment R; that for B13 was 1.66 enrichment R.
Turning to B14, the binding signal amounted to 0.521 enrichment R.
B15: the binding signal worked out at 0.777 enrichment R.
Take B16: the binding signal stood at 0.707 enrichment R.
With B17, the binding signal stood at 1.03 enrichment R.
For the molecule B18, the binding signal turned out to be 0.665 enrichment R.
The figure for B19 is 1.04 enrichment R.
For the molecule B20, the binding signal was found to be 12.8 enrichment R.
The value for B21 was 9.98 enrichment R; that for B22 was 5.11 enrichment R.
Take B23: the binding signal was determined as 6.96 enrichment R.
